From PubChem BioAssay (NCATS)
Where “and” joins values, the source holds several entries; their conditions need not be identical. Equal entries are not always repeated. Inconclusive results are not listed. Unmarked numbers belong to inactive results. Calls follow the shape of the dose curve; as a rule, active = well fitted curve in the direction sought with a large enough effect; inconclusive = small, poorly fitted or top-dose-only effect, or another doubt; inactive = no such curve, though single readings can be large or run the other way.

assay: qHTS Assay for Identifying Gametocytocidal Compounds (AID 743244);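 also: actives lower the fluorescent signal which means gametocytes are killed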; conditions: P. falciparum 3D7 stage III-V gametocytes, alamarBlue, 72 h; max response: active compounds read low
Procedure, shortened: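 Stage III-V P. falciparum 3D7 gametocytes, 20,000 per well, were exposed to compounds for 72 h at 37C, 5% CO2. AlamarBlue was then added for 24 h and viability was read as fluorescence at Ex 525/Em 598 nm.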
% is scaled to controls: 0 for no effect and ±100 for the full control effect.

Question: Which max response does the source give for `CCCCCC[C@@H](O)C/C=C\CCCCCCCC(=O)O` here?
Answer: The max response was 10.3% and -5.91% and 3.41%.

Question: With `CC(=O)O[C@H]1C[C@@]2(C)[C@@H](C[C@@H](O)[C@H]3[C@@]4(C)CC[C@@H](O)[C@@H](C)[C@@H]4CC[C@@]32C)/C1=C(\CCC=C(C)C)C(=O)O` as the molecule, how does the max response read?
Answer: Its max response is -4.85%.

Question: Which max response does the source give for `COc1cc2c3cc1Oc1cc(ccc1O)C[C@@H]1c4c(cc(OC)c(O)c4Oc4ccc(cc4)C[C@@H]3N(C)CC2)CC[N+]1(C)C` here?
Answer: Its max response is 1.34%.

Question: Which max response does the source give for `Cc1c(Nc2ncccc2C(=O)O)cccc1C(F)(F)F` here?
Answer: Its max response is 18.5%.

Question: For `O=C(Nc1ccc(C(=O)O)c(O)c1)c1ccccc1`, which max response is on record?
Answer: Its max response is 3.53%.

Question: Which max response does the source give for `CCCC(=O)OC[C@@H](OC(=O)CCC)[C@@H](OC(=O)CCC)[C@H](Cn1c2nc(=O)[nH]c(=O)c-2nc2cc(C)c(C)cc21)OC(=O)CCC` here?
Answer: Its max response is 3.76%.

Question: For `COc1ccc(-c2cc(=S)ss2)cc1`, which max response is on record?
Answer: Its max response is 9.16%.

Question: For `CO/N=C(\C(=O)N[C@@H]1C(=O)N2C(C(=O)O)=C(COC(C)=O)CS[C@H]12)c1csc(N)n1` (stereo in doubt), which max response is on record?
Answer: Its max response is 12.7%.

Question: For `Cc1c(C(=O)O)c(O)cc2c1C(=O)c1c(O)c([C@@H]3O[C@H](CO)[C@@H](O)[C@H](O)[C@H]3O)c(O)c(O)c1C2=O`, which max response is on record?
Answer: Its max response is -1.02%.

Question: With `O=C1CN(/N=C/c2ccc([N+](=O)[O-])o2)C(=O)N1` as the molecule, how does the max response read?
Answer: Its max response is 3.97%.

Question: Which max response does the source give for `CC(C)NC[C@H](O)COc1cccc2[nH]ccc12` here?
Answer: Its max response is 4.63%.

Question: Which max response does the source give for `COC(=O)C1=C(C)NC(C)=C(C(=O)OCC(C)=O)C1c1ccccc1[N+](=O)[O-]` (configuration not stated) here?
Answer: The max response was 14.8%.
